Results on 72 compounds are retold here after the supplement of paper PMC11060735.

Where a name gives a salt, the structure may show the parent alone. Among all 1,800 compounds or so, about 50 (3%) showed activity. What follows is part of a selection rich in actives, with near analogues and random picks from the rest.

In the assay the test system is mouse p16Ink4a+/- lung fibroblasts (INKBRITE, bleomycin-injured). Nature of the assay: percentage of GFP+ (p16Ink4a+) fibroblasts among all cells in well; higher = less depletion of p16Ink4a+ cells, active = 20 or less. The conditions noted are these: 1 µM; 3 days.
For the compound `CCc1c(Cl)c(O)c(Cl)c(O)c1C(=O)O[C@H]1[C@H](O)[C@H](OC)[C@H](OC/C2=C\C=C\C[C@H](O)/C(C)=C\[C@H](CC)[C@@H](O[C@@H]3OC(C)(C)[C@@H](OC(=O)C(C)C)[C@H](O)[C@@H]3O)/C(C)=C\C(C)=C/C[C@@H]([C@@H](C)O)OC2=O)O[C@@H]1C` [Fidaxomicin], the “percentage of GFP+” value is 50.9% (inactive).

On to `COC1=C2C[C@@H](C)C[C@H](OC)[C@H](O)[C@@H](C)/C=C(\C)[C@H](OC(N)=O)[C@@H](OC)/C=C/C=C(\C)C(=O)/N=C(/C=C1O)C2=O` [Geldanamycin], for which the “percentage of GFP+” value is 13.5% (active).

For the compound `COc1ccc(CNC(=O)Nc2ncc([N+](=O)[O-])s2)cc1` [N-(4-Methoxybenzyl)-N'-(5-Nitro-1,3-Thiazol-2-Yl)Urea], the “percentage of GFP+” value was 43.1% (inactive).

Consider `O=C1c2c(O)cccc2[C@H]([C@@H]2O[C@H](CO)[C@@H](O)[C@H](O)[C@H]2O)c2cc(CO)cc(O)c21` [Aloin], for which the “percentage of GFP+” value was 20.8% (inactive).

For the compound `COc1ccc2c(c1)c(C1=C(c3c[nH]c4ccccc34)C(=O)NC1=O)cn2CCCN(C)C`, the “percentage of GFP+” value is 60.7% (inactive).

With `CO/N=C(/C(=O)N[C@@H]1C(=O)N2C(C(=O)O)=C(CSC(=O)c3ccco3)CS[C@H]12)c1csc(N)n1` [Ceftiofur HCl], the “percentage of GFP+” value was 39.5% (inactive).

On to `C[C@]12CC[C@@H]3c4ccc(O)cc4CC[C@H]3[C@@H]1C[C@@H](O)[C@@H]2O` [Estriol], for which the “percentage of GFP+” value is 49.2% (inactive).

For the compound `Clc1ccc(C2(c3ccc(-c4cn[nH]c4)cc3)CCNCC2)cc1`, the “percentage of GFP+” value was 43.8% (inactive).

For the compound `C=CC1=C(C(=O)O)N2C(=O)[C@@H](NC(=O)/C(=N\O)c3csc(N)n3)[C@H]2SC1` [Cefdinir], the “percentage of GFP+” value was 49.9% (inactive).

In the case of `c1coc(CNc2ncnc3[nH]cnc23)c1` [Kinetin], the “percentage of GFP+” value was 41.6% (inactive).

For the compound `C#Cc1cccc(Nc2ncnc3cc(OCCOC)c(OCCOC)cc23)c1` [Erlotinib], the “percentage of GFP+” value is 7.35% (active).

On to `CCCCCOC(=O)Nc1nc(=O)n([C@@H]2O[C@H](C)[C@@H](O)[C@H]2O)cc1F` [Capecitabine], for which the “percentage of GFP+” value is 40.5% (inactive).

As to `OCc1c[nH]c2ccccc12` [Indole-3-carbinol], the “percentage of GFP+” value is 47% (inactive).

Turning to `CC(=O)SCC(Cc1ccccc1)C(=O)NCC(=O)OCc1ccccc1` (configuration not stated) [Racecadotril], the “percentage of GFP+” value is 45% (inactive).

In the case of `C[C@@H](NCCCc1cccc(C(F)(F)F)c1)c1cccc2ccccc12` [Cinacalcet], the “percentage of GFP+” value was 33.2% (inactive).

For `CCC[C@H](NC(=O)/C(C#N)=C/c1cccc(Br)n1)c1ccccc1` [Degrasyn], the “percentage of GFP+” value is 13.1% (active).

Consider `COc1ccc2cccc(CCNC(C)=O)c2c1` [Agomelatine], for which the “percentage of GFP+” value was 39.1% (inactive).

Take `O=C(Nc1ccccc1Br)N[C@@H]1CCN(c2ccc(C(F)(F)F)cn2)C1`: the “percentage of GFP+” value was 39.1% (inactive).

As to `COc1c(C)cnc(Cn2cnc3c(Cl)nc(N)nc32)c1C`, the “percentage of GFP+” value is 7.81% (active).

Turning to `COC[C@H](NC(=O)c1cnc(C)s1)C(=O)N[C@@H](COC)C(=O)N[C@@H](Cc1ccccc1)C(=O)C1(C)CO1` (some centres not stated) [Oprozomib], the “percentage of GFP+” value is 5.21% (active).

Consider `CC(C(=O)O)c1ccc2c(c1)[nH]c1ccc(Cl)cc12` (configuration not stated) [Carprofen], for which the “percentage of GFP+” value is 45.4% (inactive).

Turning to `COc1cc(NC(=O)c2ccc(-c3ccc(Cl)cc3)o2)cc(OC)c1`, the “percentage of GFP+” value was 52% (inactive).

`CCCc1cc(C)nc(O)c1CNC(=O)c1cc(-c2ccc(N3CCN(C(C)C)CC3)nc2)cc2c1cnn2C(C)C`: the “percentage of GFP+” value was 39.6% (inactive).

For `O=C(Cc1ccc(-c2ccc(OCCN3CCOCC3)cc2)cn1)NCc1ccccc1`, the “percentage of GFP+” value is 30.9% (inactive).

Consider `N=C(N)N/N=C/c1c(Cl)cccc1Cl` [Guanabenz], for which the “percentage of GFP+” value was 49.3% (inactive).

For the compound `COc1cc([C@@H]2c3cc4c(cc3[C@@H](O[C@@H]3O[C@@H]5CO[C@@H](C)O[C@H]5[C@H](O)[C@H]3O)[C@H]3COC(=O)[C@H]23)OCO4)cc(OC)c1O` [Etoposide], the “percentage of GFP+” value was 19.3% (active).

For `O=C(O)CCNC(=O)c1ccccc1` [Betamipron], the “percentage of GFP+” value is 46% (inactive).

As for `COc1ccc(S(=O)(=O)Nc2cccnc2Nc2ccc(O)cc2)cc1`, the “percentage of GFP+” value was 23% (inactive).

Take `C=C(c1ccc(C(=O)O)cc1)c1cc2c(cc1C)C(C)(C)CCC2(C)C` [Bexarotene]: the “percentage of GFP+” value was 46% (inactive).

In the case of `Nc1ccccc1NC(=O)c1ccc(CNc2nccc(-c3cccnc3)n2)cc1` [Mocetinostat], the “percentage of GFP+” value was 12.6% (active).

For `Nc1ccn([C@@H]2O[C@H](CO)[C@@H](O)[C@@H]2O)c(=O)n1` [Cytarabine], the “percentage of GFP+” value is 26.8% (inactive).

In the case of `Cc1cc(C#N)cc(C)c1Oc1nc(Nc2ccc(C#N)cc2)nc(N)c1Br` [Etravirine], the “percentage of GFP+” value was 35% (inactive).

As for `CC(=O)N1CCN(CCOc2ccc(C3CCN(C4=Nn5c(nnc5C(F)(F)F)CC4)CC3)cc2)CC1`, the “percentage of GFP+” value is 43.8% (inactive).

Regarding `CNC(=O)[C@H](Cc1ccccc1)NC(=O)[C@H](CC(C)C)[C@H](CSc1cccs1)C(=O)NO` [Batimastat], the “percentage of GFP+” value is 41.9% (inactive).

For `CCC(C)(Oc1ccc(C2(c3ccc(OC(C)(CC)C(=O)O)cc3)CCCCC2)cc1)C(=O)O` (configuration not stated) [Clinofibrate], the “percentage of GFP+” value was 52.6% (inactive).

Take `COc1ccc(Cn2ccc3ccc(C(=O)NO)cc32)cc1`: the “percentage of GFP+” value was 47.2% (inactive).

As for `O=C(O)c1ccccc1` [Benzoic Acid], the “percentage of GFP+” value is 44.8% (inactive).

`COc1cc(C(=O)NS(=O)(=O)c2ccccc2C)ccc1Cc1cn(C)c2ccc(NC(=O)OC3CCCC3)cc12` [Zafirlukast]: the “percentage of GFP+” value was 47.1% (inactive).

For the compound `CS(=O)(=O)N1CCN(Cc2cc3nc(-c4cccc5[nH]ncc45)nc(N4CCOCC4)c3s2)CC1`, the “percentage of GFP+” value was 36.8% (inactive).

Turning to `C=CC(=O)Nc1cccc(Sc2nc(Nc3ccc(N4CCN(C)CC4)cc3)ncc2Cl)c1`, the “percentage of GFP+” value is 46.3% (inactive).

For the compound `CNCC[C@H](Oc1cccc2ccccc12)c1cccs1` [Duloxetine], the “percentage of GFP+” value is 33.8% (inactive).

As for `CCCCOc1ccc(C(=O)CCN2CCCCC2)cc1` [Dyclonine], the “percentage of GFP+” value was 47.1% (inactive).

With `Cn1cc(/C=C/C(=O)c2cccc(F)c2)cc1/C=C/C(=O)NO`, the “percentage of GFP+” value was 54% (inactive).

As to `CCCCCCCCCC(=O)N[C@@H](Cc1c[nH]c2ccccc12)C(=O)N[C@H](CC(N)=O)C(=O)N[C@@H](CC(=O)O)C(=O)N[C@@H]1C(=O)NCC(=O)N[C@H](CCCN)C(=O)N[C@@H](CC(=O)O)C(=O)N[C@@H](C)C(=O)N[C@@H](CC(=O)O)C(=O)NCC(=O)N[C@H](CO)C(=O)N[C@@H]([C@@H](C)CC(=O)O)C(=O)N[C@@H](CC(=O)c2ccccc2N)C(=O)O[C@@H]1C` [Daptomycin], the “percentage of GFP+” value is 37.2% (inactive).

For `CC[C@]1(O)C[C@@H]2CN(CCc3c([nH]c4ccccc34)[C@@](C(=O)OC)(c3cc4c(cc3OC)N(C=O)[C@@H]3C45CCN4CC=C[C@](CC)([C@H]45)[C@@H](OC(C)=O)[C@]3(O)C(=O)OC)C2)C1` (some centres not stated) [Vincristine], the “percentage of GFP+” value was 16.5% (active).

In the case of `C#Cc1cccc(Nc2ncnc3cc(OCCOC)c(OCCO)cc23)c1`, the “percentage of GFP+” value is 54.2% (inactive).

As for `CC(C)C[C@@H](C=O)NC(=O)[C@H](CC(C)C)NC(=O)[C@H](CC(C)C)NC(=O)OCc1ccccc1`, the “percentage of GFP+” value is 7.69% (active).

With `CC[C@H](C)[C@H]1O[C@]2(CC[C@@H]1C)C[C@@H]1C[C@@H](C/C=C(\C)[C@@H](O[C@H]3C[C@H](OC)[C@@H](O[C@H]4C[C@H](OC)[C@@H](O)[C@H](C)O4)[C@H](C)O3)[C@@H](C)/C=C/C=C3\CO[C@@H]4[C@H](O)C(C)=C[C@@H](C(=O)O1)[C@]34O)O2` [Ivermectin], the “percentage of GFP+” value was 37.9% (inactive).

In the case of `C[C@@H]1CN(CC(=O)Nc2ccc3c(c2)Cc2cccc(-c4cc(=O)cc(N5CCOCC5)o4)c2S3)C[C@H](C)O1`, the “percentage of GFP+” value was 44.7% (inactive).

Consider `Cc1cc(N2CCOCC2)ccc1Nc1nc(NC2CCCCC2)c2[nH]cnc2n1`, for which the “percentage of GFP+” value was 33.6% (inactive).

Turning to `Cc1nc(-c2ccc(OCC(C)C)c(C#N)c2)sc1C(=O)O` [Febuxostat], the “percentage of GFP+” value was 42.1% (inactive).

Regarding `COc1cc2nccc(Oc3ccc(NC(=O)C4(C(=O)Nc5ccc(F)cc5)CC4)cc3)c2cc1OC` [Cabozantinib], the “percentage of GFP+” value is 29.6% (inactive).

Take `CC(=O)Oc1cc2c(s1)CCN(C(C(=O)C1CC1)c1ccccc1F)C2` (configuration not stated) [Prasugrel]: the “percentage of GFP+” value was 49.3% (inactive).

For the compound `N#CC1(c2ccc(NC(=O)c3cccnc3NCc3ccncc3)cc2)CCCC1` [Apatinib], the “percentage of GFP+” value is 28% (inactive).

With `C#Cc1cccc(Nc2ncnc3cc(OC)c(OCCCCCCC(=O)NO)cc23)c1`, the “percentage of GFP+” value is 37.4% (inactive).

For `CCNC1=N[C@@H]2[C@@H](O)[C@H](O)[C@@H](CO)O[C@@H]2S1` [Thiamet G], the “percentage of GFP+” value is 56.9% (inactive).

Regarding `CCNC(=O)c1noc(-c2cc(C(C)C)c(O)cc2O)c1-c1ccc(CN2CCOCC2)cc1` [Luminespib (NVP-AUY922)], the “percentage of GFP+” value was 6.33% (active).

With `COc1ccc(C[C@H](NC(=O)[C@H](C)NC(=O)CN2CCOCC2)C(=O)N[C@@H](Cc2ccccc2)C(=O)[C@]2(C)CO2)cc1`, the “percentage of GFP+” value was 11.6% (active).

Consider `COc1cccc2c1C(=O)c1c(O)c3c(c(O)c1C2=O)C[C@@](O)(C(C)=O)C[C@@H]3O[C@H]1C[C@H](N)[C@H](O)[C@H](C)O1` [Daunorubicin], for which the “percentage of GFP+” value is 24.3% (inactive).

In the case of `CC(C)(C#N)c1cc(Cn2cncn2)cc(C(C)(C)C#N)c1` [Anastrozole], the “percentage of GFP+” value is 45.5% (inactive).

Take `C[C@@]1(c2cc(-c3cncnc3)c(F)cc2F)CCSC(N)=N1`: the “percentage of GFP+” value is 36.4% (inactive).

As to `COc1cc(Nc2nc3ccccc3nc2NS(=O)(=O)c2ccc(NC(=O)c3ccc(C)c(OC)c3)cc2)cc(OC)c1`, the “percentage of GFP+” value was 37.4% (inactive).

With `COc1ccc(-c2ccc3c(N4CCOCC4)nc(N4C[C@@H](C)O[C@@H](C)C4)nc3n2)cc1CO`, the “percentage of GFP+” value was 23.7% (inactive).

Turning to `CO/C(O)=C1\C(C)=NC(C)=C(C(=O)O[C@@H]2CCCN(Cc3ccccc3)C2)[C@@H]1c1cccc([N+](=O)[O-])c1` [Benidipine], the “percentage of GFP+” value was 41.8% (inactive).

Take `CN(C)Cc1ccc(S(=O)(=O)n2ccc(/C=C/C(=O)NO)c2)cc1` [Resminostat]: the “percentage of GFP+” value was 37.1% (inactive).

As for `CC(C)C[C@H](NC(=O)CNC(=O)c1cc(Cl)ccc1Cl)B(O)O` [Ixazomib], the “percentage of GFP+” value was 4.65% (active).

On to `COc1ccc([C@@H]2CC(=O)c3c(O)cc(O)cc3O2)cc1O` [Hesperetin], for which the “percentage of GFP+” value was 47.8% (inactive).

Consider `COC(=O)c1ccc2c(/C(=N/c3ccc(N(C)C(=O)CN4CCN(C)CC4)cc3)c3ccccc3)c(O)[nH]c2c1` [Nintedanib], for which the “percentage of GFP+” value is 25.4% (inactive).

On to `COC(=O)[C@H](c1ccccc1Cl)N1CCc2sccc2C1` [Clopidogrel], for which the “percentage of GFP+” value was 36.5% (inactive).

Consider `CC(C)(C)c1cc(C(C)(C)C)c(NC(=O)c2cnc3ccccc3c2O)cc1O` [Ivacaftor], for which the “percentage of GFP+” value was 38% (inactive).

In the case of `CC(C)OC(=O)C(C)(C)Oc1ccc(C(=O)c2ccc(Cl)cc2)cc1` [Fenofibrate], the “percentage of GFP+” value is 45.5% (inactive).

Turning to `CC[C@]1(O)C[C@@H]2CN(CCc3c([nH]c4ccccc34)[C@@](C(=O)OC)(c3cc4c(cc3OC)N(C)[C@@H]3C45CCN4CC=C[C@](CC)([C@H]45)[C@@H](OC(C)=O)[C@]3(O)C(=O)OC)C2)C1` (some centres not stated) [Vinblastine], the “percentage of GFP+” value is 24.8% (inactive).
